This passage reports composite z-score and z-score results from PubChem BioAssay.

Test [1] is described as follows: compounds binding Alexa647 anti-His antibody – biochemical, small-molecule microarray, 635 nm fluorescence, artefact control for SMM control protein annotation, primary screen (AID 1128).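 Further: score merges feature fluorescence with signal-to-noise for each printed compound spot.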 The conditions noted are these: higher = more signal.
In test [2] the test system is Human papillomavirus type 1a E7 protein (residues 1-88). The test is described as follows: HPV1a E7 small-molecule binders, primary screen, biochemical, small-molecule microarray, residues 1-88, 635 nm (AID 1129). Particulars: small-molecule microarray binding, fluorescence 635 nm; higher = more signal.
Test [3] concerns the target Focal adhesion kinase 1 (Homo sapiens) (UniProt Q05397). As to the kind of experiment: PTK2 protein binding on printed compound slides – biochemical, small-molecule microarray, 635/667 nm fluorescence, BSA, DTT, primary screen (AID 1130).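 Further: composite of spot emission at 667 nm and signal to noise over triplicate slides.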 Particulars: 635 nm fluorescence, higher = more signal.
In test [4] the test system is Fibrinogen (Alexa647-labelled). As to the kind of experiment: Alexa647-fibrinogen binding to printed small molecules – biochemical, small-molecule microarray, 635/667 nm fluorescence, artefact control for SMM control-protein annotation, profiling panel (AID 1131).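 Further: z-score merges 667 nm fluorescence with per-spot signal-to-noise over triplicate slides.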 The conditions noted are these: fibrinogen-A647 binding fluorescence, higher = more signal.
Test [5] addresses Follistatin (Homo sapiens) (UniProt P19883). As to the kind of experiment: FST protein binding to printed compounds – biochemical, small-molecule microarray, 635/667 nm fluorescence, primary screen (AID 1132). Particulars: 635 nm fluorescence, higher = more signal.
The target of test [6] is Fibroblast growth factor 2 (Homo sapiens) (UniProt P09038). The test is described as follows: basic fibroblast growth factor binding to printed compounds – biochemical, small-molecule microarray, 635/667 nm fluorescence, primary screen (AID 1133). The conditions noted are these: FGF2, fluorescence 635/667, higher = more signal.
Test [7] can be described thus: JC-1 mitochondrial potential readout, lung cancer cells – cell-based, A549, JC-1 fluorescence, basal, 24 h, 100 nL, profiling panel (AID 1138).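 Further: A549 lung adenocarcinoma cells under basal conditions with no added stimulus; test concentration not given here.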 Particulars: higher = more signal.
The subject of test [8] is Lefty1. The test is described as follows: Lefty1 protein binding to printed compounds – biochemical, small-molecule microarray, 635/667 nm fluorescence, primary screen (AID 1139). The conditions noted are these: fluorescence 635/667, higher = more signal.
The test system of test [9] is wheat germ agglutinin (Triticum aestivum), Alexa647-labelled. As to the kind of experiment: Alexa647-WGA lectin binding to printed small molecules – biochemical, small-molecule microarray, 635/667 nm fluorescence, artefact control for SMM control-protein annotation, profiling panel (AID 1140).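 Further: score merges 667 nm feature emission with signal to noise over triplicate slides.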 The conditions noted are these: WGA-A647 binding, 635 nm fluorescence, higher = more signal.

Test [10] has as its target Luciferin 4-monooxygenase (Photinus pyralis) (UniProt P08659). The test is described as follows: inhibition of purified Photinus pyralis luciferase – biochemical, luminescence, purified enzyme, 2006 set, primary screen (AID 1141).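 Further: cell-free assay with purified firefly luciferase at 100 ng per well in PBS; test concentration not given here.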 Particulars: purified firefly luciferase, SteadyGlo luminescence, 30 min; higher = more signal, called active from +8 up or from −8 down.
For test [11], the system named is Wnt5a (protein binding on small-molecule microarray). The test is described as follows: small molecules binding Wnt5a protein – biophysical, small-molecule microarray, 635/667 nm fluorescence, primary screen (AID 1142).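 Further: fluorescence read at 667 nm with signal to noise per printed feature.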 The conditions noted are these: 635 nm fluorescence, higher = more signal.
The nature of test [12]: ATP-based viability of Huh7 replicon cells – cell-based, CellTiter-Glo luminescence, basal, 48 h, cytotoxicity control for HCV replication inhibitor project, primary screen (AID 1143).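 Further: Huh7 hepatoma cells carrying a hepatitis C replication reporter with no stimulus; test concentration not given here.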 The conditions noted are these: higher = more signal, called active from +8 up or from −8 down.
Test [13] in a line: Pseudomonas biofilm growth suppression – PAO1 strain, BacTiter-Glo luminescence, LB-PBS, primary screen (AID 1144). The conditions noted are these: P. aeruginosa PAO1 biofilm, 12 h, higher = more signal.
Test [14] is described as follows: basal CRE-LacZ reporter activity in PC12 – cell-based, unstimulated, primary screen (AID 1145). The conditions noted are these: no forskolin, luminescence, 4.5 h, higher = more signal, called active from +8 up or from −8 down.
Test [15] is described as follows: forskolin-driven CRE-LacZ activity in PC12 – cell-based, CRE-LacZ reporter, forskolin-stimulated, primary screen (AID 1146).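 Further: PC12 cells with 6xCRE LacZ reporter stimulated by forskolin 10 µM; beta-galactosidase reporter signal reflecting CREB driven transcription.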 The conditions noted are these: luminescence, 4.5 h, higher = more signal, called active from +8 up or from −8 down.
Test [16] addresses Streptavidin (Streptomyces avidinii) (UniProt P22629). The test is described as follows: compounds binding control protein streptavidin – biophysical, small-molecule microarray, 635/667 nm fluorescence, artefact control for SMM compound annotation, primary screen (AID 1147).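 Further: signal reflects streptavidin binding to arrayed compounds as a control protein.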 Particulars: higher = more signal.
Test [17] in a line: probe aInhba binding on compound microarray – biochemical, small-molecule microarray, 635/667 nm fluorescence, primary screen (AID 1148).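 Further: score merges 667nm spot fluorescence with signal-to-noise for antibody binding to printed compounds.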 Particulars: higher = more signal.
Test [18] deals with Torsin-1A (Homo sapiens) (UniProt O14656). The test is described as follows: TOR1A wild-type binding on microarray – cell lysate, small-molecule microarray, lysate, 635/667 nm, primary screen (AID 1149). The conditions noted are these: COS7 hTOR1A-WT lysate, 635 nm fluorescence, higher = more signal.
Test [19] shares this target. As to the kind of experiment: torsin A mutant lysate binding on microarrays – cell lysate, small-molecule microarray, COS7 lysate, 635/667 nm fluorescence, primary screen (AID 1150).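 Further: score pools 667 nm emission and signal to noise measuring lysate protein binding.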 The conditions noted are these: COS7 hTOR1A mutant lysate, 635 nm fluorescence, higher = more signal.
The subject of test [20] is Sonic hedgehog protein (Shh). The test is described as follows: Sonic hedgehog microarray binding compounds – biochemical, small-molecule microarray, 635/667 nm fluorescence, primary screen (AID 1151).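 Further: Shh protein binding to compounds spotted on small-molecule microarray slides; score combines spot fluorescence intensity with signal-to-noise across triplicate slides.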 Particulars: 635 nm fluorescence, higher = more signal.

Each structure is given as a SMILES string. Active and inactive are the calls of the source. Unless noted, how the calls were made is not given here.

Chain of Luciferin 4-monooxygenase (Photinus pyralis) (P08659 whole entry, looked up): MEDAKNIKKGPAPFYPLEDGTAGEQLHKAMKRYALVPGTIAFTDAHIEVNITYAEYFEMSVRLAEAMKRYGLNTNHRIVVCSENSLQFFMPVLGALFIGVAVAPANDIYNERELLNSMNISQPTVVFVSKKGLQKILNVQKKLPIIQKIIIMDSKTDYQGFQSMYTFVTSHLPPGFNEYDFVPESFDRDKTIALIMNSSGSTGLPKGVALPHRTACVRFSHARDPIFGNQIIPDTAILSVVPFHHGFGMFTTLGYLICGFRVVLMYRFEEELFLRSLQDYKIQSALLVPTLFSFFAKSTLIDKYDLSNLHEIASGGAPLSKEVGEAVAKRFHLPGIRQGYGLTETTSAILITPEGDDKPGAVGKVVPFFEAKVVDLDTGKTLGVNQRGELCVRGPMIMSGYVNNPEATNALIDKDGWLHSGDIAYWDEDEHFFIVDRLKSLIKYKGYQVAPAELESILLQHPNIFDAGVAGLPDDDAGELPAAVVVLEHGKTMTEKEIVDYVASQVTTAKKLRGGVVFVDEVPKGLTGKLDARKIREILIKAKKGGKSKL
Chain of Fibroblast growth factor 2 (Homo sapiens) (P09038 whole entry, looked up): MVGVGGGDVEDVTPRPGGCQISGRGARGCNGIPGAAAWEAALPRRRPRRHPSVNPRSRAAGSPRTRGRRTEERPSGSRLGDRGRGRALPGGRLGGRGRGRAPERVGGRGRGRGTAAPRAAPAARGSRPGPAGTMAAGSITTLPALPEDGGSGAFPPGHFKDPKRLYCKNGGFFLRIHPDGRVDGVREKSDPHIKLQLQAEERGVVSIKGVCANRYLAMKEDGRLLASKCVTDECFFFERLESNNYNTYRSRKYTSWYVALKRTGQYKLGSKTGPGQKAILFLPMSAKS
Chain of Streptavidin (Streptomyces avidinii) (P22629 whole entry, looked up): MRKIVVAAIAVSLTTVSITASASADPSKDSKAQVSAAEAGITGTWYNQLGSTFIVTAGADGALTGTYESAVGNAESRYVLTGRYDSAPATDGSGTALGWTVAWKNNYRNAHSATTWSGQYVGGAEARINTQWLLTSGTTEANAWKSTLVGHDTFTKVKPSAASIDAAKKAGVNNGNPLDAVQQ
Chain of Follistatin (Homo sapiens) (P19883 whole entry, looked up): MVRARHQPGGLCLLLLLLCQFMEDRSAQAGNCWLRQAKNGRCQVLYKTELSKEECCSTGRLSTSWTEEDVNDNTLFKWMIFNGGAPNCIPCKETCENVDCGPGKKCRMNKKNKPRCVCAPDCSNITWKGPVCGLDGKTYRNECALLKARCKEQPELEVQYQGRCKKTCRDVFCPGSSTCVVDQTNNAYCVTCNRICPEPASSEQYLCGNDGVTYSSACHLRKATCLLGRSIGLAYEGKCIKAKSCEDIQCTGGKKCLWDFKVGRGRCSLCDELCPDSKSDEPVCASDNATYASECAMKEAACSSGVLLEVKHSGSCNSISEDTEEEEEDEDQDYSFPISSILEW
Chain of Torsin-1A (Homo sapiens) (O14656 whole entry, looked up): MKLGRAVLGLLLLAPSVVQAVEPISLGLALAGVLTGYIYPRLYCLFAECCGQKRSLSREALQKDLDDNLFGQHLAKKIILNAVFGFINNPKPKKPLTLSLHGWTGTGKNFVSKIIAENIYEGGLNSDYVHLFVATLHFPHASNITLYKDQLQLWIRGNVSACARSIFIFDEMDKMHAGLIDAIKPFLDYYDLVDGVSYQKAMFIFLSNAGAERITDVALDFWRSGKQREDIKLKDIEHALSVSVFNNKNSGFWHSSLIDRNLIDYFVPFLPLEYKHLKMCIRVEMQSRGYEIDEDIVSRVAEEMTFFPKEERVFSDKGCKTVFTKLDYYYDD
Chain of Focal adhesion kinase 1 (Homo sapiens) (Q05397 whole entry, looked up): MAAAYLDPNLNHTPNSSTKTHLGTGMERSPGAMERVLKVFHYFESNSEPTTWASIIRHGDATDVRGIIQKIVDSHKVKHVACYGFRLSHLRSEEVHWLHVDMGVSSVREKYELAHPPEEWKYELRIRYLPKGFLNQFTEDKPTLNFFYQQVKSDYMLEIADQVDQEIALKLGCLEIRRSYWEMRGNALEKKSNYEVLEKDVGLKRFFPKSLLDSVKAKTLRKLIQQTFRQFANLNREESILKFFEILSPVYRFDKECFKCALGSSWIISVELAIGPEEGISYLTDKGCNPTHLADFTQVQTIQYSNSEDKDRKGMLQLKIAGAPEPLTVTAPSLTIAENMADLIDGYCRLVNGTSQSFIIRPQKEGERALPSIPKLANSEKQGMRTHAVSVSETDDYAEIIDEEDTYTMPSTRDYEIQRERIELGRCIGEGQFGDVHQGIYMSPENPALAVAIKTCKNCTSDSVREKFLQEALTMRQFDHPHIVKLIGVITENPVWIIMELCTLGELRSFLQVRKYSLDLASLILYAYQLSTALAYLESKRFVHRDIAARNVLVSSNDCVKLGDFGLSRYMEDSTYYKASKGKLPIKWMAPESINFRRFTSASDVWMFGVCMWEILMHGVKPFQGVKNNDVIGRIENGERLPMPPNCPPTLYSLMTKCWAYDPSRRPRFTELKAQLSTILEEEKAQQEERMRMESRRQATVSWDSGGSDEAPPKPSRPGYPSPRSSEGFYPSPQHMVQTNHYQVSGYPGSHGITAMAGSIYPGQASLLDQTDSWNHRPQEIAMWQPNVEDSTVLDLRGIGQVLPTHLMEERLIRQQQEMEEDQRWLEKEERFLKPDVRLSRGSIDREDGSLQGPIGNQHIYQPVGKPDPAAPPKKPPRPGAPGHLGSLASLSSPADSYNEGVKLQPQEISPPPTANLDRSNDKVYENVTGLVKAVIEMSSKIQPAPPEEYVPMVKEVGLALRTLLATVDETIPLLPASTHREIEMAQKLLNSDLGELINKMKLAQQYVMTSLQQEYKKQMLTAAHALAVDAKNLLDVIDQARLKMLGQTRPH

On to `O=C(O)[C@@]1(Cc2ccccc2)N=C(c2ccc(OCCCO)cc2)O[C@H]1c1ccccc1`, for which the composite z-score in test [1] is 1.31; in test [2], -0.112; in test [3], -0.233; in test [4] it was 0.967; in test [5] it was 0.572; in test [6], -0.686. Moreover, the composite z-score in [8] is 0.194; in test [9] it was 0.915; in [11] it was -0.243; in test [16] it was -0.28; in [17] it was 0.166; in [18], -0.184. For the same compound, the composite z-score in test [19] was 1.4; in test [20], 0.422. The z-score in test [7] is 0.593; in [10] it was 1.16 (inactive); in [12] it was -0.637 (inactive); in [13] it was -0.622 (inactive); in test [14], -0.286 (inactive); in test [15], -0.215 (inactive).

For the compound `C=CC(COC(C)=O)NS(=O)(=O)c1ccc(Br)cc1` (stereo not given), the composite z-score is 0.192 in test [1]; 0.971 in [2]; -0.271 in test [3]; 0.596 in test [4]; 0.902 in [5]; 0.608 in test [6]. For the same compound, the composite z-score in test [8] was 0.673; in test [9], 0.0285; in [11] it was 0.136; in [16], 0.923; in [17], -0.105; in [18] it was 0.211. For the same compound, the composite z-score worked out at 0.385 in [19] and 0.948 in test [20]. The z-score was 0.499 in test [7]; -0.481 (inactive) in [10]; 0.0481 (inactive) in test [12]; 0.465 (inactive) in [13]; 2.39 (inactive) in test [14]; 1.33 (inactive) in test [15].

As to `CCOC(=O)C1=CC[C@@H](c2ccccc2)N(S(=O)(=O)c2ccc(C)cc2)[C@H]1C(=O)OCC`, the composite z-score in test [1] was 0.558; in test [2], 1.2; in test [3] it was 1.17; in test [4] it was 0.0499; in test [5], 0.305; in test [6], -0.128. Further, the composite z-score in test [8] is -0.238; in test [9] it was 0.951; in test [11] it was 0.3; in test [16], 0.491; in [17], 0.421; in [18], 0.59. In addition, the results for the composite z-score in test [19] and in test [20] were 0.523 and -0.189, respectively. Also, the z-score in [7] is 1.84; in test [10], 0.693 (inactive); in test [12] it was -4.23 (inactive); in [13] it was 1.43 (inactive); in test [14], -0.415 (inactive); in [15], -0.76 (inactive).

For the compound `C[C@]1(C(=O)NCc2ccccc2)c2ccccc2C(=O)N(Cc2ccc(OC(F)(F)F)cc2)[C@H]1c1ccc(CO)cc1`, the composite z-score in test [1] is 1.71; in test [2], 1.02; in [3] it was 0.549; in [4], -0.38; in [5], 0.49; in test [6] it was -0.186. The composite z-score was -0.111 in test [8]; -0.403 in test [9]; 0.272 in test [11]; -0.232 in test [16]; -0.0719 in test [17]; -0.0977 in test [18]. Besides, the composite z-score in [19] was 0.223; in test [20], -0.135. The z-score is 1.27 in test [7]; 0.882 (inactive) in test [10]; -3.15 (inactive) in test [12]; -0.808 (inactive) in test [13]; 0.414 (inactive) in [14]; -0.958 (inactive) in test [15].

On to `[N-]=[N+]=Nc1ccccc1[C@@H]1OC(c2ccc(OCCCO)cc2)=N[C@]1(CCS(=O)(=O)c1ccccc1)C(=O)N1CCOCC1`, for which the composite z-score in test [1] turned out to be 1.48; in [2] it was 1.26; in [3] it was 0.488; in test [4], 1.02; in test [5], 1.33; in test [6] it was 0.544. Also, the composite z-score turned out to be 0.541 in test [8]; 1.3 in [9]; 1.3 in [11]; 1.52 in [16]; 0.165 in test [17]; 0.46 in test [18]. In addition, the composite z-score in test [19] was 1.63; in test [20] it was -0.29. Besides, the z-score was 1.13 in [7]; -12.9 (active) in test [10]; -2.26 (inactive) in [12]; -0.199 (inactive) in test [13]; 1.8 (inactive) in [14]; -1.49 (inactive) in test [15].
